HTT ATP protect: cytoprotection in Huntington HTT-Q103 PC12 cell model | Potency, µM (doses to about 56.4 µM), usual class: activators | PC12 HTT-Q103 induced, cytoprotection, ATP luminescence, 40 h | 0.14% of 230,000 active; active means well fitted curve in the direction sought with a large enough effect; inconclusive means small, poorly fitted or top-dose-only effect, or another doubt; inactive means no such curve, though single readings can be large; an effect the other way counts as inactive or inconclusive; further: nearly all actives have a fitted effect of over 45% in size
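PC12 cells stably carrying ecdysone-inducible Htt exon 1 (Q103)–GFP were induced with 100 nM tebufenozide (final) alongside library compounds in a dose series. Cytoprotection was scored as retained ATP by ATPlite luminescence.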
LMNA splice mod: modulators of lamin A splicing | HeLa LMNA splicing GFP/RFP minigene ratio, 48 h | Potency, µM (doses to about 46.1 µM), actives largely listed as inhibitors | 0.01% of 200,000 active | AID 1487; active means well fitted inhibition curve with a large enough effect in the signal ratio, with a control signal flat, not every such curve was filed as active; inconclusive means small, poorly fitted or top-dose-only effect, or effect the other way, or a change in a side signal; the % refers to the signal ratio
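S3 HeLa cells stably expressing lamin A-EGFP splicing minigene plus DsRed2, 600 cells/well, 48 h compound exposure at 37C. Laser-scanning cytometry; analysed as GFP (500-530 nm)/RFP (575-640 nm) total intensity ratio; 0.5% DMSO vehicle.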
JMJD2E inh: JMJD2E (human) inhibition | B2RXH2 | JMJD2E catalytic domain, FDH-coupled NADH fluorescence (FDH is formaldehyde dehydrogenase) | Potency, µM (doses to about 57.1 µM), hits mostly inhibitors | 1.6% of 230,000 active | AID 2147; further: nearly all actives have a fitted effect of over 50% in size
HTT aggregate: reduces HttQ103-GFP aggregates in PC12 cells; PC12 HttQ103-GFP aggregates, Acumen cytometry, 40 h; Potency, µM (doses to about 46.1 µM), most hits filed as inhibitors; 1.1% of 220,000 active; active means well fitted curve in the direction sought with a large enough effect; inconclusive means small, poorly fitted or top-dose-only effect, or another doubt; inactive means no such curve, though single readings can be large; an effect the other way counts as inactive or inconclusive; further: nearly all actives have a fitted effect of over 60% in size
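PC12/HTTQ103-GFP, ecdysone-inducible; teb 100 nM; cpd qHTS titration; GFP aggregates read on laser cytometer, Ex 488/Em 500-530 nm.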
HPGD inh: HPGD (human) dehydrogenase inhibition; purified HPGD, NADH fluorescence kinetic, PGE2 substrate; 4.3% of 150,000 active; Potency, µM, hits mostly inhibitors; P15428
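20 nM HPGD preincubated 15 min at room temperature with compound in 50 mM Tris-HCl pH 8, 0.01% Tween 20. Started with 1 mM NAD+ and 30 uM prostaglandin E2; NADH fluorescence (360/450 nm) read 5 times over 30-s intervals, last minus first.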
ALDH1A1 block: inhibitors of human aldehyde dehydrogenase 1A1. Purified ALDH1A1, NADH fluorescence, propionaldehyde substrate. Potency, µM (doses to about 75.3 µM), usual class: inhibitors. 7.3% of 220,000 active
Target sequence (P00352 whole entry, looked up): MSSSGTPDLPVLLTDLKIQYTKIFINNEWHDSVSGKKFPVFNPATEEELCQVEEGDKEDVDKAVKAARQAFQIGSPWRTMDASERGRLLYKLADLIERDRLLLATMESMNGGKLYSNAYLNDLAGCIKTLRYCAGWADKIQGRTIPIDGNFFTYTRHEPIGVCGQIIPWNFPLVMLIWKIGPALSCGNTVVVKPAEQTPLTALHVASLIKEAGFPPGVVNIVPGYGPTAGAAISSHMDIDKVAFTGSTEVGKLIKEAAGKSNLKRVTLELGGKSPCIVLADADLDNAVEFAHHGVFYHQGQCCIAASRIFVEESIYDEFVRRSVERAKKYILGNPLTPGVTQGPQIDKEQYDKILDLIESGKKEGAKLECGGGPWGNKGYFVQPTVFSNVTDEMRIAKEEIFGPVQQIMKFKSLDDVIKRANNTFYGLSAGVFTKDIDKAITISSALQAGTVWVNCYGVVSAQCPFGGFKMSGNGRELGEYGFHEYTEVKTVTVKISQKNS
Hits are given with their value; . = inactive; ? = inconclusive; / = not tested or not shown; [ ] = dose if it differs, or a comment. The list is not random: actives were taken first. Their share in the collection is about 9.2%. Unless noted, the call rests on the fitted dose curve; in most records, active means well fitted inhibition curve with a large enough effect (not every such curve was filed as active); inconclusive means small, poorly fitted or top-dose-only effect, or another doubt; inactive means no such curve, though single readings can be large or run the other way.

SMILES	HTT ATP protect	LMNA splice mod	JMJD2E inh	HTT aggregate	HPGD inh	ALDH1A1 block
O=C(NCc1ccccc1)c1ccc2c(=O)[nH]c3c(C(=O)NCC4CCCO4)sc(=S)n3c2c1 (centres undefined)	.[10 µM]	?	.	.	/	20µM
CC(=O)N/C(=C/c1ccc2c(c1)OCO2)C(=O)NCC(=O)O	/	.	?	3.2µM	.	.
COc1ccc(CC(=O)NCc2n[nH]c(=S)n2-c2cccc(C)c2)cc1	.	/	.	.	/	.
CCc1cccc2c(C(=O)COC(=O)c3ccc([N+](=O)[O-])s3)c[nH]c12	.[10 µM]	.	.	.	.	12.6µM
COc1ccc(CN(C(=O)Nc2cccc(Cl)c2)c2ccccn2)cc1OC	/	.	/	/	/	/
CCOC(=O)N1C=CC=C[C@@H]2[C@@H](N3C(=O)c4ccccc4C3=O)C(=O)N21	/	.	.	.	.	.
O=C(Cc1ccccc1)NNC(=S)Nc1ccccc1	/	.	.	/	/	.
O=C(O)CN1C(=O)/C(=C/C=C/c2ccccc2)SC1=S	.	?	.	.	/	?
COc1cc2c(cc1O)CCC1C2CC[C@@]2(C)C1CC[C@@H]2O (some centres undefined)	.	/	.	/	.	.
COc1ccc(S(=O)(=O)Cc2ccc(C(=O)N3CCN(c4ccc(Cl)cc4)CC3)o2)cc1	.	.	.	?	.	.
O=C(NC1=NCCS1)c1ccccc1OCc1ccc(F)cc1	.	?	.	.	/	.
c1c[nH]c(CN2CCOCC2)n1	.[10 µM]	/	/	/	.	.[13.5 µM]
CC(=O)Oc1ccc(N2C(=O)C3C(C2=O)C2(C)C=CC3(C)O2)cc1 (centres undefined)	.	?	.	?	13µM	0.63µM
CC1(C)CC(=O)C2=C(C1)OC(N)=C(C#N)C2C1CC=CCC1 (centres undefined)	.[10 µM]	.	.	.	.	7.9µM
O=C(CSc1nc2c([nH]c3ccccc32)c(=O)n1-c1ccccc1)Nc1ccc2c(c1)OCCO2	/	.	/	/	/	/
CCNc1nc(N)nc(Oc2ccc(OCCOc3ccccc3)nn2)n1	.	.	.	.	25µM	.
N#Cc1ccccc1NC(=S)Nc1ccc(F)cc1	.[10 µM]	?	.	.[9.22 µM]	/	.
Cc1ccc(S(=O)(=O)CCC(=O)OCn2nnc3ccccc3c2=O)cc1	.[1.9 µM]	.	.	.[9.22 µM]	/	.
O=C(CSC1=NCCS1)Nc1ccnc2ccccc12	.	?	.	10µM	.	.
C=CCc1ccc(OCCOCCOc2ccc(C)cc2[N+](=O)[O-])c(OC)c1	.	.	.	.	?	25µM
CC1(C)CC(=O)C(C=NC2CCCCC2)=C(O)C1	.	.	.	.	.	.
O=C(CCl)NCc1c(Cl)cccc1-n1cccc1	.	?	.	12.6µM	.	28.2µM
CCOC(=O)c1ccc(CC2S/C(=C(\C#N)C(C)=O)NC2=O)cc1 (centres undefined)	.	?	?	.	14µM	.
Cc1ccc2nc(-c3ccc(SCC(=O)Nc4nnc(C)s4)nc3)[nH]c2c1	.[10 µM]	?	?	16µM	?	.
CCOC(=O)c1cccc(NC(=O)CCS(=O)(=O)c2cccc3nsnc23)c1	.	.	?	.	?	22µM
SMILES	HTT ATP protect	LMNA splice mod	JMJD2E inh	HTT aggregate	HPGD inh	ALDH1A1 block
CC(=O)OC[C@@H]1O[C@H](C/C=N\OCC[C@H]2C=C[C@H](OC(C)=O)[C@@H](COC(C)=O)O2)C=C[C@@H]1OC(C)=O	.[10 µM]	/	/	/	/	.[13.5 µM]
O=c1[nH]nnc2sc3c(c12)CCCC3	.[10 µM]	.	.	11µM	.	?
Cc1cc2c(cc1NS(=O)(=O)c1ccc(F)cc1)n(C)c(=O)c(=O)n2C	/	.	/	/	/	/
CCOC(=O)c1nnn2c1nc(Nc1cccc(C(F)(F)F)c1)c1ccccc12	.[10 µM]	/	.	.[9.22 µM]	/	/
O=C(NCC12CC3CC(CC(C3)C1)C2)c1nn2cccnc2c1Cl	.	.	.	.	18µM	16µM
N#CC1=C(N)SC(N)=C(C#N)C1c1cccc(O)c1	.	.	?	.	?	25µM
C#CCn1c(=NC(=O)c2ccc(S(=O)(=O)N3CCc4ccccc4C3)cc2)sc2cc(S(N)(=O)=O)ccc21	.[10 µM]	?	6.31µM	10µM	?	?
O=C(CSc1nnnn1C1CCCC1)Nc1ccc2c(c1)OCO2	.	.	.	.	.	11µM
Cc1ccccc1-c1cc(-n2ccnc2)ncn1	.	?	.	/	.	.
O=C(Oc1ccc(Cl)c2cccnc12)c1cccc([N+](=O)[O-])c1	.[10 µM]	?	?	.	.	.
N#Cc1ccc(C23CC4(C2)[C@H](CN(Cc2cccnc2)[C@@H]4c2ccccc2)C3c2ccc(C(F)(F)F)cc2)cc1 (some centres undefined)	.	/	.	/	.	.
CCOc1cc(/C=C2/NC(=O)N(Cc3ccccc3F)C2=O)ccc1O	.[10 µM]	.	?	.	.	8.9µM
COCc1ccc(CN2CCCC(CO)(Cc3cccc(Cl)c3)C2)o1 (centres undefined)	.[10 µM]	.	.	.[9.22 µM]	/	8.9µM
COc1ccc(OC)c([C@H]2Nc3ccccc3NC3=C2C(=O)CC(C)(C)C3)c1Br	.	/	/	/	/	/
O=C(O)c1cccc(COc2ccccc2Cl)c1	.[0.074 µM]	.	.	.	?	.
CCOC(=O)C1CCCN(C(=O)c2cc(-c3ccccc3)on2)C1 (centres undefined)	.	.	.	.	28µM	.
CCOCCc1nn2c(=O)cc(COC(=O)C3CCCCC3)nc2s1	/	.	/	/	/	/
CC(Sc1nnc(NC2CCCCC2)s1)C(=O)Nc1ccc2c(c1)C(=O)c1ccccc1C2=O (centres undefined)	.[10 µM]	.	.	.	?	25µM
COC(=O)CCNCCSc1nnc(-c2ccco2)n1Cc1ccccc1	.[10 µM]	/	?	.[9.22 µM]	/	/
CCCC[C@@H]1C[C@H]1C(NC(=O)c1ccco1)c1ccccc1 (some centres undefined)	.	/	.	/	.	25µM
COc1ccc(OC)c(NC(=O)CSc2nnnn2-c2ccccc2F)c1	.	?	.	.	.	?
CCC(=O)NC(c1ccc(OC)cc1)c1cc(Cl)c2cccnc2c1O (centres undefined)	.[10 µM]	/	.	.[9.22 µM]	/	.
COc1ccccc1OCCC(=O)OCC(=O)Nc1cc(S(=O)(=O)N2CCOCC2)ccc1Cl	.	.	.	.	/	6.3µM
COC(=O)CC1C(C)(C)C(OC(C)=O)C2CC3C4CC(=O)OC(c5ccoc5)[C@]4(C)CCC3[C@@]1(C)C2=O (some centres undefined)	?	/	.	/	.	?
COc1cc(/C=C2\SC(=O)N(c3ccccc3Cl)C2=O)cc([N+](=O)[O-])c1O	.[10 µM]	/	.	.[9.22 µM]	/	0.16µM
CCOC(=O)C1=C(C)N=C2c3ccccc3C(=O)C2C1c1ccc(Cl)cc1 (centres undefined)	.	.	.	.	.	.
Cc1ccc2c(c1)nc(-n1nc(C)cc1C)c1nnnn12	.	/	.	.	/	.
Nc1nc(=S)[nH]c2c1C1(CCCC1)Cc1ccccc1-2	.	.	.	.	12.6µM	.
